Reference: PubChem BioAssay (NCI)
About 83,000 compounds went through this panel and 20% of them were active in at least one assay; those are over-represented in the sample as a whole.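 For each line, cells grew in 96-well plates with the test compound present at a single concentration for 48 hours.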 Values without a mark were called inactive. The source made the active and inactive calls. Rule for the calls: active = growth percent below 10; inactive = the rest.

Key:
Assay in all cases: NCI-60 one-dose screen, 48 h (100 = growth as untreated, 0 = no growth, -100 = all killed)
Conditions in all cases: 10 µM unless noted
[1] = test system: SK-MEL-2 melanoma
[2] = test system: EKVX NSCLC
[3] = test system: SN12C renal
[4] = test system: UO-31 renal
[5] = test system: TK-10 renal
[6] = test system: ACHN renal
[7] = test system: CAKI-1 renal
[8] = test system: A498 renal
[9] = test system: CCRF-CEM leukemia
[10] = test system: MOLT-4 leukemia

Compound: COc1ccc2nc(N/N=C(\C)c3ccccn3)cc(C)c2c1
- growth [1]: -22.8% (active)
- growth [2]: -84.4% (active)
- growth [3]: 11.8%
- growth [4]: -31% (active)
- growth [5]: 18.4%
- growth [6]: -13.8% (active)
- growth [7]: -3.71% (active)
- growth [8]: -64.5% (active)
- growth [9]: -37.4% (active)
- growth [10]: -49.9% (active)

Compound: CCOC(=O)c1sc(NC(=O)COc2cccc(/C=C3\CCc4cc(OC)ccc4C3=O)c2)nc1C
- growth [1]: 42.6%
- growth [2]: 82.9%
- growth [3]: 48.9%
- growth [4]: 14%
- growth [5]: 89.3%
- growth [6]: 85.7%
- growth [7]: 60.2%
- growth [8]: 85.8%
- growth [9]: -17.2% (active)
- growth [10]: 7.22% (active)

Compound: O=c1c2ccccc2c2nccn2c2cc(Cl)ccc12
- growth [1]: 81.5%
- growth [2]: 83.2%
- growth [3]: 112%
- growth [4]: 70.7%
- growth [5]: 137%
- growth [6]: 138%
- growth [7]: 75.2%
- growth [8]: 77.9%
- growth [9]: 34%
- growth [10]: -54.9% (active)

Compound: CN(C)CCC(=O)Nc1ccc(-n2cc(-c3cccc(NC(=S)Nc4cccc(-c5cn(-c6ccc(NC(=O)CCN(C)C)cc6)nn5)c4)c3)nn2)cc1
- growth [1]: 91.6%
- growth [2]: 101%
- growth [3]: 91.4%
- growth [4]: 135%
- growth [5]: 142%
- growth [6]: 117%
- growth [7]: 130%
- growth [8]: 108%
- growth [9]: 48.4%
- growth [10]: 47.2%

Compound: Cc1ccc(C(=O)Cc2ccccc2)c(O)c1
- growth [1]: 101%
- growth [2]: 99.4%
- growth [3]: 94.8%
- growth [4]: 86.4%
- growth [5]: 104%
- growth [6]: 102%
- growth [7]: 95%
- growth [8]: 79.3%
- growth [9]: 112%
- growth [10]: 92.3%

Compound: NC(=O)NS(=O)(=O)c1ccc(N2N=C(C(F)(F)F)CC2c2cc(C(F)(F)F)cc(C(F)(F)F)c2)cc1 (stereo not given)
- growth [1]: 11.2%
- growth [2]: 58.5%
- growth [3]: 83.5%
- growth [4]: 49.6%
- growth [5]: 85.6%
- growth [6]: 80.7%
- growth [7]: 78.9%
- growth [8]: 70.1%
- growth [9]: 37.4%
- growth [10]: 43.2%

Compound: COc1cc(-c2nc3nc4sc(C)c(C)c4c(=O)n3[nH]2)cc(OC)c1OC
- growth [1]: 80.1%
- growth [2]: 88%
- growth [3]: 93.6%
- growth [4]: 54.7%
- growth [5]: 110%
- growth [6]: 83.2%
- growth [7]: 61.8%
- growth [8]: 74.5%
- growth [9]: 61%
- growth [10]: 68.3%

Compound: Cc1[nH]cnc1/C=C1\SC(N2CCCCC2)=NC1=O
- growth [1]: 98%
- growth [2]: 108%
- growth [3]: 98.4%
- growth [4]: 83%
- growth [5]: 109%
- growth [6]: 106%
- growth [7]: 112%
- growth [8]: 83.4%
- growth [9]: 99.3%
- growth [10]: 100%

Compound: c1ccc(CN=C(NCc2ccccc2)NCc2ccccc2)cc1
- growth [1]: 60.5%
- growth [2]: 28.2%
- growth [3]: 72.2%
- growth [4]: 61.3%
- growth [5]: 58.6%
- growth [6]: 73.1%
- growth [7]: 84.8%
- growth [8]: 84.7%
- growth [9]: 65.5%
- growth [10]: 70.7%

Compound: O=C1Nc2ccc(Cl)cc2/C1=C/c1cccs1
- growth [1]: 108%
- growth [2]: 68.3%
- growth [3]: 87.9%
- growth [4]: 44.8%
- growth [5]: 120%
- growth [6]: 88.2%
- growth [7]: 79.5%
- growth [8]: 97.5%
- growth [9]: 102%
- growth [10]: 91%

Compound: BrC1CC(Br)c2c1c1c(c3c2C(Br)CC3Br)C(Br)CC1Br (stereo not given)
- growth [1]: 115%
- growth [2]: 101%
- growth [3]: 109%
- growth [4]: 39.9%
- growth [5]: 121%
- growth [6]: 87.2%
- growth [7]: 94.5%
- growth [8]: 117%
- growth [9]: 114%
- growth [10]: 75.8%

Compound: CC1=C([Se]CC(OC(=O)[C@@H](CSSC(C)(C)C)NC(=O)C(C)(C)C)C(=O)NCCCCCC(=O)OCc2ccccc2)C(=O)c2ccccc2C1=O (stereo not given in full)
- growth [1]: -24.2% (active)
- growth [2]: -24.2% (active)
- growth [3]: 2.42% (active)
- growth [4]: -78.5% (active)
- growth [5]: -29.3% (active)
- growth [6]: -10.9% (active)
- growth [7]: -19.3% (active)
- growth [8]: -5.18% (active)
- growth [9]: 3% (active)
- growth [10]: 5.23% (active)

Compound: O=C(C(=O)N1CCOCC1)c1cn(CCCn2cc(C(=O)C(=O)N3CCOCC3)c3ccccc32)c2ccccc12
- growth [1]: 100%
- growth [2]: 104%
- growth [3]: 96.3%
- growth [4]: 75.3%
- growth [5]: 97.6%
- growth [6]: 100%
- growth [7]: 104%
- growth [8]: 134%
- growth [9]: -13.1% (active)
- growth [10]: 104%
